Out of some 220,000 compounds screened, about 710 (0.32%) were called active. Rule as the data show it: active = binding response below about 49% or above about 150%; inactive = in between. This excerpt belongs to a sample that is enriched for actives.

The target in the experiment is Guanine nucleotide-binding protein G(o) subunit alpha (Homo sapiens) (UniProt P09471). Briefly: modulators of RGS4 binding to Galphao, primary screen, biochemical, multiplexed bead flow cytometry (AID 1415).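 Also: fluorescent Galphao activated with aluminum fluoride binding bead-coupled RGS4.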 Conditions: at 10 µM, actives lie on both sides.
Sequence of Guanine nucleotide-binding protein G(o) subunit alpha (Homo sapiens) (P09471 whole entry, looked up): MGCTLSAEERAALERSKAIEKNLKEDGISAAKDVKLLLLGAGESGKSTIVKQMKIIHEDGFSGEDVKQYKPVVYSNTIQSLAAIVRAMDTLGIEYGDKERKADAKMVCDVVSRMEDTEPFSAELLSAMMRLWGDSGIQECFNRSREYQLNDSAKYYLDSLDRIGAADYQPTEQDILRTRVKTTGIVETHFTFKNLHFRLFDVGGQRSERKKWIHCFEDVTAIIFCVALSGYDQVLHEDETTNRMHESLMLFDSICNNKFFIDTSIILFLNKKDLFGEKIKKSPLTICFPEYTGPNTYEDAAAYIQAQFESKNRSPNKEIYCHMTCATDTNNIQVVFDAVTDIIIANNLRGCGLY
On to `CC(=O)NC1C(OCc2ccccc2)OC(COC(C)=O)C(OC(C)=O)C1OC(C)=O` (configuration not stated), for which the binding response (% of control) is 101% (inactive).
Regarding `CCOc1ccc(-c2c(C)n([O-])c3c([n+]2=O)CCCC3)cc1`, the binding response (% of control) is 102% (inactive).
With `COc1ccc(COCCN2CCN(S(=O)(=O)c3ccccc3)CCC2=O)cc1`, the binding response (% of control) is 84% (inactive).
The same measure for `CCCC(=O)n1nc(-c2ccccc2)nc1N`: 25.8% (active); for `O=C(c1ccc(=O)oc1)N1CCC(C(O)(c2ccccc2)c2ccccc2)CC1`: 100% (inactive); for `CCn1c(=N)n(CC(=O)c2cccc(OC)c2)c2ccccc21`: 98.3% (inactive).
Turning to `COc1cc(C(=O)OCc2ccc([N+](=O)[O-])cc2)cc(OC)c1OC`, the binding response (% of control) was 98.2% (inactive).
For `Cc1ccc(C(=O)Cc2nnc(C)s2)cc1`, the binding response (% of control) is 100% (inactive).
As to `CCCn1c(SCC(=O)N2CCc3ccccc32)nnc1-c1ccncc1`, the binding response (% of control) was 99.9% (inactive).
The same measure for `COc1c(O)cc2oc(-c3ccc(O)c(O)c3)cc(=O)c2c1O`: 90.8% (inactive); for `CCOC(=O)C1Cn2c(nc3c(c2=O)C(C)(CC)Cc2ccccc2-3)S1` (configuration not stated): 93% (inactive).
The same measure for `NS(=O)(=O)c1ccc(Nc2nc(-c3ccccc3)cs2)cc1`: 106% (inactive).
In the case of `COc1ccc(CCNC(=O)C2CC3Cn4c(nc5cc(C)c(C)cc54)C3N2C)cc1` (configuration not stated), the binding response (% of control) is 103% (inactive).
Take `Cc1ccc(NC(=O)NCC(c2cccnc2)N2CCOCC2)cc1` (configuration not stated): the binding response (% of control) is 105% (inactive).
To `COCCCn1c(-c2cccs2)nc2nc3ccccc3nc21` belongs 103% (inactive); to `COc1ccc(C2CC(c3ccccc3)Nc3ncnn32)cc1` (configuration not stated), 99.7% (inactive).
To `C=CCN1CC(C)/C(=N\O)CC1C` (configuration not stated) belongs 99.6% (inactive).
To `CCCC1C(c2ccccc2)C(C#N)(C#N)C2(C#N)CC1(N)NC2=O` (configuration not stated) belongs 162% [activator] (active).
Regarding `Cc1cc(C)n(-c2ccc3nncn3n2)n1`, the binding response (% of control) was 97.6% (inactive).
The same measure for `CN(c1ccccc1)c1ccc(/C=c2\s/c(=C(/C#N)C(=O)C(C)(C)C)n(Cc3ccco3)c2=O)cc1`: 566% [activator] (active); for `Cc1nc(NNC(=O)c2ccccc2)cc(-c2ccccc2)n1`: 101% (inactive).
To `COc1ccccc1-n1cn[nH]c1=S` belongs 98.6% (inactive).
The same measure for `Cc1cnc(C(=O)OCC(=O)N2CCc3ccccc32)cn1`: 104% (inactive); for `Cc1ccc(Cn2ccc(NC(=O)C3C4CCC(C4)C3C(=O)O)n2)cc1` (configuration not stated): 103% (inactive).
On to `COc1ccccc1NC(=O)C[n+]1ccccc1`, for which the binding response (% of control) is 96% (inactive).
For `Cc1ccc(Cn2ccc(NC(=O)c3cc(C(C)C)on3)n2)cc1`, the binding response (% of control) was 49% (active).
For the compound `CCOCCCNC(=O)C(NC(=O)c1ccc(=O)[nH]c1)c1ccc(Cl)cc1` (configuration not stated), the binding response (% of control) was 98.1% (inactive).
For the compound `CCOc1cc(NC(=O)c2ccccn2)c(OCC)cc1NC(=O)c1ccc(OC)cc1`, the binding response (% of control) was 102% (inactive).
For the compound `C=CCc1cccc2cc(C(=O)Nc3ccc(NC(C)=O)cc3)c(=O)oc12`, the binding response (% of control) was 102% (inactive).
Regarding `COc1cc(NS(=O)(=O)c2ccc(NC(=O)c3ccc(S(=O)(=O)N4CCCCC4)cc3)cc2)ncn1`, the binding response (% of control) is 107% (inactive).
For the compound `COc1ccc(CNC(=O)C2CCC(CNc3c(N4CCOCC4)c(=O)c3=O)CC2)cc1` (configuration not stated), the binding response (% of control) was 106% (inactive).
The same measure for `CCC(C)NC(=O)Cn1nc(C(F)(F)F)c2c1CCC2` (configuration not stated): 101% (inactive); for `COc1ccccc1NC(=O)CCCc1c[nH]c2ccccc12`: 440% [activator] (active); for `CCOc1ccccc1Oc1cn[nH]c1-c1ccc(OC)cc1O`: 99% (inactive).
Take `CCOc1ccc(NC(=O)CSc2ncnc3c2sc2ccccc23)cc1`: the binding response (% of control) was 103% (inactive).
Consider `Cc1ccc(NC(=O)c2oc(=O)c3ccccc3c2-c2ccccc2)c(C)c1`, for which the binding response (% of control) was 105% (inactive).
To `Cn1c(CC2Sc3ccccc3NC2=O)nnc1SCC(=O)c1ccc(Cl)cc1` (configuration not stated) belongs 88.2% (inactive).
`Cc1ccc(N2C(=O)C3CC3C2=O)cc1` (configuration not stated): the binding response (% of control) was 100% (inactive).
Regarding `Cc1cc(NC(=O)COc2ccc(Cl)cc2Cl)n(CCC#N)n1`, the binding response (% of control) is 94.6% (inactive).
To `Cc1ccc(NC(=O)CNCc2ccccn2)cc1S(=O)(=O)N(C)C` belongs 97.3% (inactive); to `CCN(CC)c1ccc(S(=O)(=O)N2CCOCC2)cc1NC(=O)CSc1cccc[n+]1[O-]`, 91.7% (inactive).
The same measure for `C#CCOCCOCCOCCNc1nc(N2CCN(C(=O)[C@H](CCC(=O)O)n3cc(C(N)CO)nn3)CC2)nc(N2CCN(C(=O)[C@H](CCCCN)n3cc(C(N)[C@H](C)CC)nn3)CC2)n1` (some centres not stated): 102% (inactive); for `COc1cccc(C(=O)NCCSc2ccc(Br)cc2)c1`: 19.5% (active); for `CCCCCCCCCOC1OC(CO)C(O)C(O)C1NC(C)=O` (configuration not stated): 98.8% (inactive).
For `COC(=O)c1ccc(CN2CCN(CCCc3ccccc3)C(CCO)C2)cc1` (configuration not stated), the binding response (% of control) was 91.5% (inactive).
Turning to `O=C(CCCCCn1c(=O)[nH]c2ccccc2c1=O)NCCc1c[nH]c2ccccc12`, the binding response (% of control) was 100% (inactive).
Turning to `COc1ccc(C)cc1NC(=O)CSc1ccc(Cl)cc1`, the binding response (% of control) was 105% (inactive).
The same measure for `CC(=O)Nc1ccc(/C=N/NC(=O)c2cccs2)cc1`: 99.4% (inactive).
To `Cc1ccc(OCC(=O)Nc2nnc(-c3ccco3)s2)cc1` belongs 102% (inactive); to `Cc1ccc(NC(=S)N2CCN(c3ncccn3)CC2)cc1C`, 104% (inactive).
The same measure for `COc1ccc(C(=O)COC(=O)c2ccc3ccccc3n2)cc1`: 36.8% (active); for `Oc1ccc(N=Nc2nccs2)c(O)c1`: -21.6% (active).
For the compound `O=C(COc1ccc(Cl)cc1)N1CCN(c2cccc(C(F)(F)F)c2)CC1`, the binding response (% of control) was 101% (inactive).
Consider `Cc1ccc(N(CC(O)CN2CCCC2)S(=O)(=O)c2ccccc2)cc1` (configuration not stated), for which the binding response (% of control) was 101% (inactive).
Take `COCCNC(=S)Nc1cc(S(=O)(=O)N2CCOCC2)ccc1N1CCCCC1`: the binding response (% of control) was 97.4% (inactive).
The same measure for `Fc1ccccc1/C=N/n1c(-c2cccnc2)n[nH]c1=S`: 102% (inactive).
To `COc1ccccc1C(=O)n1nc(-c2ccccc2)nc1N` belongs 98.8% (inactive).

Source of the values: PubChem BioAssay AID1415 (NMMLSC, 2008).
